Results published in PMC11102862.

What was measured:
[1] = target: U5 small nuclear ribonucleoprotein TSSC4 (UniProt Q9Y5U2); test: cross-linking mass spectrometry
[2] = target: CD2 antigen cytoplasmic tail-binding protein 2 (UniProt O95400); test: cross-link between two proteins; cross-linking mass spectrometry
[3] = target: U5 small nuclear ribonucleoprotein 40 kDa protein (UniProt Q96DI7); test: as above
[4] = target: Pre-mRNA-processing-splicing factor 8 (UniProt Q6P2Q9); test: as above
[5] = target: Thioredoxin-like protein 4A (UniProt P83876); test: as above
Chain of Thioredoxin-like protein 4A (P83876 whole entry): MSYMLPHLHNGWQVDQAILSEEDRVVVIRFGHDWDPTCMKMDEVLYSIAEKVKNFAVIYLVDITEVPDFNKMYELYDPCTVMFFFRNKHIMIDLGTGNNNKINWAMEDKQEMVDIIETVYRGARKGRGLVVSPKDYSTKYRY

Chain of U5 small nuclear ribonucleoprotein 40 kDa protein (Q96DI7 whole entry): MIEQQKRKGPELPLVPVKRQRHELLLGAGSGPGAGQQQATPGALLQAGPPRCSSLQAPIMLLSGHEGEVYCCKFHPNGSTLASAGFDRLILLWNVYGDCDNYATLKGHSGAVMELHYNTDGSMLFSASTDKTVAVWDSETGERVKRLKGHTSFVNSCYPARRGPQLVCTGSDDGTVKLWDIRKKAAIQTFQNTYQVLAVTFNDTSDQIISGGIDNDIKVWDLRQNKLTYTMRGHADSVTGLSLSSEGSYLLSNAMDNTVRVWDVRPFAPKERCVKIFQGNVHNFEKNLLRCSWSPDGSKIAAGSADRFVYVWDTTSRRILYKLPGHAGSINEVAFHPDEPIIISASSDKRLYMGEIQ
Chain of CD2 antigen cytoplasmic tail-binding protein 2 (O95400 whole entry): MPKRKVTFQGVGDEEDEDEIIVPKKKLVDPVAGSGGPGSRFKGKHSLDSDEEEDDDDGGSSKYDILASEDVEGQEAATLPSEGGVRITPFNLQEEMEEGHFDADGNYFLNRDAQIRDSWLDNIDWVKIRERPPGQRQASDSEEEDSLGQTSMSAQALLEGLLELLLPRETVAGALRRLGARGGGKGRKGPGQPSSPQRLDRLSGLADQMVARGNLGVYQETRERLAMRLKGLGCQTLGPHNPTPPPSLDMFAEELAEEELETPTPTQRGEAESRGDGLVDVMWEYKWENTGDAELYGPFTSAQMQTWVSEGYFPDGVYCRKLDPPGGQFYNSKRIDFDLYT
Chain of U5 small nuclear ribonucleoprotein TSSC4 (Q9Y5U2 whole entry): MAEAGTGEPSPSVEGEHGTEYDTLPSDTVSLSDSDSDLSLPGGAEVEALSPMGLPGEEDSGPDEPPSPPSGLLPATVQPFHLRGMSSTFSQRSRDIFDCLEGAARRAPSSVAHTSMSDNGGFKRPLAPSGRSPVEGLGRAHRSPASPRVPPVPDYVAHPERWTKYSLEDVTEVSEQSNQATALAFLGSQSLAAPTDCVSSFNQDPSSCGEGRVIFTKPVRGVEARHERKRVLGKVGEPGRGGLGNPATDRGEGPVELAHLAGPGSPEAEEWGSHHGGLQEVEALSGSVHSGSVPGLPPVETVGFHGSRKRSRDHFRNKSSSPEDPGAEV

## U5 small nuclear ribonucleoprotein 200 kDa helicase, O75643
[1]
  listed as a hit: yes

## Pre-mRNA-processing factor 6, O94906
[2]
  listed as a hit: yes
[3]
  listed as a hit: yes

## CD2 antigen cytoplasmic tail-binding protein 2, O95400
[4]
  listed as a hit: yes
[5]
  listed as a hit: yes
[3]
  listed as a hit: yes
